Test results as given in PubChem BioAssay (EPA / NIEHS).
Calls of active or inactive are those of the source. How the source made its calls: active means hit-call score of the fitted dose curve at least 0.9, where 1 is the maximum; inactive means score below 0.9.

These compounds were tested on Tissue plasminogen activator (tPA), PLAT (gene 5327) (assay: BSK_BE3C_tPA: BioMAP Diversity Plus: BE3C Assay for Tissue plasminogen activator (tPA) Biomarker Activity (AID 2283041)). Details: primary human bronchial epithelial cells; actives raise or lower the signal.
Method: BSK_BE3C is a cell-based, multiplexed-readout assay that uses bronchial epithelial cell, a human lung primary cell, with measurements taken at 24 hours after chemical dosing in a 96-well plate.BSK_BE3C_tPA is an assay component measured in the BSK_BE3C assay. It measures tPA antibody related to regulation of gene expression using ELISA technology.Data from the assay component BSK_BE3C_tPA was analyzed into 1 assay endpoint. This assay endpoint, BSK_BE3C_tPA, was analyzed with bidirectional fitting relative to DMSO as the negative control and baseline of activity. Using a type of binding reporter, gain or loss-of-signal activity can be used to understand changes in the signaling as they relate to the gene PLAT. Furthermore, this assay endpoint can be referred to as a primary readout, because this assay has produced multiple assay endpoints where this one serves a signaling function. To generalize the intended target to other relatable targets, this assay endpoint is annotated to the protease intended target family, where the subfamily is serine protease.
The levels of cell surface (or secreted, indicated by the prefix "s") biomarker endpoints were measured by ELISA. Overt cytotoxicity to cells in confluent adherent cultures (all systems other than the BT system) was assessed by measuring total protein levels using sulforhodamine B (SRB) staining in parallel cultures at the time of biomarker measurements, indicated as SRB endpoints. For proliferation assays for adherent cell types, individual cell types are cultured at sub-confluence and relative cell numbers quantified by SRB staining at time points optimized for each system (48 h: 3C and CASM3C systems; 72 h: BT and HDF3CGF systems; 96 h: SAg system). SRB was performed by staining cells with 0.1% SRB after fixation with 10% TCA and reading wells at 560 nm.Viability and proliferation of PBMC (T cells) was quantified by Alamar Blue reduction for the SAg and BT systems. For PBMC viability (referred to as PBMC Cytotoxicity within the assay endpoint names), cells were plated (75,000/well in a 96-well plate) and then chemical samples added for 1 h before addition of activators, SEB and TSST-1 (20 ng/mL final concentration each). Cells were incubated for 90 h. Then, Alamar Blue (20 uL/well) (Invitrogen, Cat DAL1100) was added for 6 h, and the plates were read with a fluorescence microplate reader at 546/580 nm (excitation/emission). For PBMC proliferation, cells were plated and activated as above but incubated for only 16 h prior to addition of Alamar Blue. Plates were read after 6 h.
For COP(=S)(OC)Oc1ccc([N+](=O)[O-])c(C)c1, the outcome was “inactive”.
In the case of CS(=O)(=O)c1cc(C(F)(F)F)ccc1C(=O)c1cnoc1C1CC1, the outcome is reported as “inactive”.
CCOc1nc(C(Cl)(Cl)Cl)ns1 was tested, and the outcome was “inactive”.
For CCOP(=O)(OCC)Oc1nc(Cl)c(Cl)cc1Cl, the outcome was “inactive”.
COCC(=O)N(c1c(C)cccc1C)C(C)C(=O)OC (stereo not given) was tested, and the outcome was “inactive”.
With COP(=S)(OC)SCn1nnc2ccccc2c1=O the outcome was “inactive”.
In the case of N#CN=C1SCCN1Cc1ccc(Cl)nc1, the outcome is reported as “inactive”.
In the case of CNC(=O)Oc1cccc2ccccc12, the outcome is reported as “inactive”.
For Clc1nc(Cl)nc(Nc2ccccc2Cl)n1, the outcome was “inactive”.
CN/C(=N\[N+](=O)[O-])NCc1cnc(Cl)s1 was tested, and the outcome was “inactive”.
With C=C(C)CN(CC)c1c([N+](=O)[O-])cc(C(F)(F)F)cc1[N+](=O)[O-] the outcome was “inactive”.
Cc1cc(C)nc(Nc2ccccc2)n1 was tested, and the outcome was “inactive”.
In the case of CCCCOCN(C(=O)CCl)c1c(CC)cccc1CC, the AC50 is reported as 36.9 µM (active).
With CN=C=S the outcome was “inactive”.
With O=P(O)(O)CCCl the outcome was “inactive”.
With COP(=O)(OC)O/C(C)=C/C(=O)N(C)C the outcome was “inactive”.
With Cc1c(COC(=O)[C@@H]2[C@H](/C=C(\Cl)C(F)(F)F)C2(C)C)cccc1-c1ccccc1 the outcome was “inactive”.
For Nc1c(Cl)c(Cl)nc(C(=O)O)c1Cl, the outcome was “inactive”.
In the case of N#Cc1c[nH]cc1-c1cccc2c1OC(F)(F)O2, the outcome is reported as “inactive”.
For Nc1cnn(-c2ccccc2)c(=O)c1Cl, the outcome was “inactive”.
With CC(C)Oc1cccc(NC(=O)c2ccccc2C(F)(F)F)c1 the outcome was “inactive”.
COc1ccc(-c2ccccc2)cc1NNC(=O)OC(C)C was tested, and the outcome was “inactive”.
With CCNC(=O)NC(=O)C(C#N)=NOC the outcome was “inactive”.
Nc1c(Cl)c(F)nc(OCC(=O)O)c1Cl was tested, and the outcome was “inactive”.
In the case of Cc1ccc(N=CN(C)C=Nc2ccc(C)cc2C)c(C)c1, the outcome is reported as “inactive”.
In the case of CC(C)NC(=O)N1CC(=O)N(c2cc(Cl)cc(Cl)c2)C1=O, the outcome is reported as “inactive”.
In the case of CCN(CC)c1nc(C)cc(OP(=S)(OC)OC)n1, the outcome is reported as “inactive”.
CC(C)=CC1C(C(=O)OCc2coc(Cc3ccccc3)c2)C1(C)C (stereo not given) was tested, and the outcome was “inactive”.
With CCCC(=NOCC)C1=C(O)CC(CC(C)SCC)CC1=O (stereo not given) the outcome was “inactive”.
In the case of CC1(C)C(C=C(Cl)Cl)C1C(=O)OC(C#N)c1cccc(Oc2ccccc2)c1 (stereo not given), the outcome is reported as “inactive”.
CC1(C)C(C(=O)OC(C#N)c2cccc(Oc3ccccc3)c2)C1(C)C (stereo not given) was tested, and the outcome was “inactive”.
With CCSC(=O)N1CCCCCC1 the outcome was “inactive”.
In the case of CCNP(=S)(OC)O/C(C)=C/C(=O)OC(C)C (stereo not given), the outcome is reported as “inactive”.
With C=CCOC(=O)C(C)(C)OC(=O)c1cc(-n2c(=O)cc(C(F)(F)F)n(C)c2=O)ccc1Cl the outcome was “inactive”.
For O=C(Nc1ccccc1-c1ccc(Cl)cc1)c1cccnc1Cl, the outcome was “inactive”.
For CCOc1cc(C(C)(C)C)ccc1C1COC(c2c(F)cccc2F)=N1 (stereo not given), the AC50 was 22.1 µM (active).
CCOc1nc(F)cc2nc(S(=O)(=O)Nc3c(Cl)cccc3Cl)nn12 was tested, and the outcome was “inactive”.
With O=c1n(Cl)c(=O)n(Cl)c(=O)n1Cl the outcome was “inactive”.
In the case of COC(=O)NS(=O)(=O)c1ccc(N)cc1, the outcome is reported as “inactive”.
For CC(C)C1(C)N=C(c2ncccc2C(=O)O)NC1=O (stereo not given), the outcome was “inactive”.
